In PubChem BioAssay:
Calls of active or inactive are those of the source.

Experiments:
[1] = small molecules captured by biotinylated probe aFSTL3 – biochemical, small-molecule microarray, fluorescence 635/667, stem cell growth factor project, primary screen (AID 1064); conditions: higher = more signal;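 note: measures binding of the biotinylated anti-FSTL3 antibody to printed compounds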
[2] = binders from COS7 lysate, DM2A8 probe, primary screen, torsin A project, cell lysate, small-molecule microarray, fluorescence 635/667 (AID 1065); conditions: higher = more signal, COS7 lysate expressing mutant human TOR1A
[3] = small molecules captured by biotinylated probe aFGF2 – biochemical, small-molecule microarray, fluorescence 635/667, stem cell growth factor project, primary screen (AID 1067); conditions: higher = more signal;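 note: measures binding of biotinylated aFGF2 protein to printed compounds on slides; z-score merges feature fluorescence and signal-to-noise across triplicate slides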
[4] = small molecules captured by biotinylated probe aFGF10 – biochemical, small-molecule microarray, fluorescence 635/667, stem cell growth factor project, primary screen (AID 1071); conditions: higher = more signal;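 note: score merges 667 nm spot intensity and signal to noise from triplicate slides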
[5] = biological target: Neurogenic locus notch homolog protein 2 (Homo sapiens) (UniProt Q04721); assay: small molecules binding Notch2 protein – biochemical, small-molecule microarray, 635 nm fluorescence, stem cell growth factors, primary screen (AID 1073); conditions: higher = more signal
[6] = biological target: Pro-neuregulin-1, membrane-bound isoform (Homo sapiens) (UniProt Q02297); assay: small molecules binding neuregulin-1 protein – biochemical, small-molecule microarray, fluorescence 635/667, psychiatric disease protein project, primary screen (AID 1075); conditions: NRG1 binding, 635 nm fluorescence, higher = more signal;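 note: score combines 667 nm spot fluorescence with signal to noise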
[7] = system: Neuregulin-1 EGF-like domain; assay: small molecules binding NRG1 EGF domain – biochemical, small-molecule microarray, 635 nm fluorescence, primary screen (AID 1081); conditions: higher = more signal;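 note: binding of the protein to compounds printed on small-molecule microarray slides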
[8] = FRG1 expression reporter modulators in myotubes – cell-based, C2C12 myotubes, firefly/Renilla luciferase, luminescence, FRG1 inhibition for FSHD, primary screen (AID 1084); conditions: FRG1 promoter luciferase, higher = more signal, called active from +8 up or from −8 down
[9] = small molecules captured by biotinylated probe aFST – biochemical, small-molecule microarray, fluorescence 635/667, stem cell growth factor project, primary screen (AID 1086); conditions: higher = more signal;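 note: score merges 667 nm fluorescence with signal-to-noise of each printed compound spot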
[10] = binders of probe aHhip on microarray, primary screen, stem cell growth factor project, biochemical, small-molecule microarray, fluorescence 635/667 (AID 1087); conditions: higher = more signal;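 note: score merges spot fluorescence at 667nm with spot signal to noise ratio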
[11] = system: PRMT1 (protein arginine N-methyltransferase 1); assay: small molecules binding arginine methyltransferase PRMT1 – biochemical, small-molecule microarray, 635 nm fluorescence, primary screen (AID 1088); conditions: higher = more signal;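 note: binding of Prmt1 protein to compounds spotted on small-molecule microarray slides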
[12] = growth effects on S. cerevisiae YJM789 – YJM789 clinical isolate, OD600, 24 h, basal, primary screen (AID 1089); conditions: higher = more signal, called active from +8 up or from −8 down;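 note: growth of clinical yeast isolate S. cerevisiae YJM 789 seeded 1000 cells per well; test concentration not given here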
[13] = S. pombe growth modifiers, basal conditions – strain 972, OD600, 24 h, no modulator, primary screen (AID 1090);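 note: basal condition with compound alone and no growth modifier present; test concentration not given here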; conditions: S. pombe 972 growth, higher = more signal, called active from +8 up or from −8 down
[14] = budding yeast growth modifiers under rapamycin – strain BY4716, OD600, 96 h, primary screen (AID 1091); note: test concentration not given here; conditions: S. cerevisiae BY4716 + rapamycin, higher = more signal, called active from +8 up or from −8 down
[15] = biological target: Torsin-1A-interacting protein 2 (Homo sapiens) (UniProt Q8NFQ8); assay: small molecules binding lysate-expressed LULL1 – cell lysate, human LULL1 lysate, 635/667 nm fluorescence, primary screen (AID 1092); conditions: small-molecule microarray, hLULL1 lysate binding, 635 nm fluorescence; higher = more signal;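 note: probe is lysate of COS7 cells overexpressing human LULL1; score merges per-feature 667 nm fluorescence with signal-to-noise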
[16] = optical density change of DRC41 E. coli – strain DRC41, OD650, 24 h, E. coli filamentation project, primary screen (AID 1093);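 note: MC1000 strain lacking acrAB efflux and sulA so SOS filamentation is blocked; test concentration not given here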; conditions: E. coli DRC41 growth, higher = more signal, called active from +8 up or from −8 down
[17] = probe aLefty2 binding to arrayed compounds – biochemical, biotinylated probe, 635/667 nm fluorescence, primary screen (AID 1094); conditions: small-molecule microarray, higher = more signal;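 note: score merges spot fluorescence near 667 nm with spot signal-to-noise ratio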
[18] = system: Noggin (protein binding on small-molecule microarray); assay: small molecules binding Noggin protein – biochemical, 635/667 nm fluorescence, primary screen (AID 1095); conditions: 635 nm fluorescence, higher = more signal;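 note: score merges 667 nm feature fluorescence with signal to noise over triplicate slides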
[19] = biological target: Neurogenic locus notch homolog protein 3 (Homo sapiens) (UniProt Q9UM47); assay: small molecules binding NOTCH3 protein – biochemical, 635/667 nm fluorescence, primary screen (AID 1096); conditions: small-molecule microarray, 635 nm fluorescence, higher = more signal
[20] = probe aEGFR binding to arrayed compounds – biochemical, biotinylated probe, 635/667 nm fluorescence, primary screen (AID 1097); conditions: small-molecule microarray, higher = more signal;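 note: probe is a biotinylated anti-EGFR antibody binding compounds printed on slides; score combines fluorescence near 667 nm and signal to noise of each spot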

Chain of Pro-neuregulin-1, membrane-bound isoform (Homo sapiens) (Q02297 whole entry, looked up, the tested form may be a part, canonical isoform): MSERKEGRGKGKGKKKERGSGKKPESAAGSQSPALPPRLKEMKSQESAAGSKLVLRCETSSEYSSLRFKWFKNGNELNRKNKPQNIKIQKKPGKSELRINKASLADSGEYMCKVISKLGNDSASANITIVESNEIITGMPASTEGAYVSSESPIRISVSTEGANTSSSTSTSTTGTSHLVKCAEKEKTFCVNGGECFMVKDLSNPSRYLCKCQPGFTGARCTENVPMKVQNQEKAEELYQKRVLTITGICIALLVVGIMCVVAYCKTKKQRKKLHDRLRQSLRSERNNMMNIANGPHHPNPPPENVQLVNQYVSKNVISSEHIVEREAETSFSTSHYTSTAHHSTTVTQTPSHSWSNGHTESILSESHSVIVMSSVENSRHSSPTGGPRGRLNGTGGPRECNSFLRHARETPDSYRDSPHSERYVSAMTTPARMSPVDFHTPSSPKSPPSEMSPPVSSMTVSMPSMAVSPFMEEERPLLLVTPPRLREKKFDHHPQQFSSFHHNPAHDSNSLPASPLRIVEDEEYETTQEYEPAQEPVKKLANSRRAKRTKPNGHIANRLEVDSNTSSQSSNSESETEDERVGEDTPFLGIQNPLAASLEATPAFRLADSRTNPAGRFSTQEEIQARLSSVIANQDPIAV
Chain of Neurogenic locus notch homolog protein 2 (Homo sapiens) (Q04721 whole entry, looked up, canonical isoform): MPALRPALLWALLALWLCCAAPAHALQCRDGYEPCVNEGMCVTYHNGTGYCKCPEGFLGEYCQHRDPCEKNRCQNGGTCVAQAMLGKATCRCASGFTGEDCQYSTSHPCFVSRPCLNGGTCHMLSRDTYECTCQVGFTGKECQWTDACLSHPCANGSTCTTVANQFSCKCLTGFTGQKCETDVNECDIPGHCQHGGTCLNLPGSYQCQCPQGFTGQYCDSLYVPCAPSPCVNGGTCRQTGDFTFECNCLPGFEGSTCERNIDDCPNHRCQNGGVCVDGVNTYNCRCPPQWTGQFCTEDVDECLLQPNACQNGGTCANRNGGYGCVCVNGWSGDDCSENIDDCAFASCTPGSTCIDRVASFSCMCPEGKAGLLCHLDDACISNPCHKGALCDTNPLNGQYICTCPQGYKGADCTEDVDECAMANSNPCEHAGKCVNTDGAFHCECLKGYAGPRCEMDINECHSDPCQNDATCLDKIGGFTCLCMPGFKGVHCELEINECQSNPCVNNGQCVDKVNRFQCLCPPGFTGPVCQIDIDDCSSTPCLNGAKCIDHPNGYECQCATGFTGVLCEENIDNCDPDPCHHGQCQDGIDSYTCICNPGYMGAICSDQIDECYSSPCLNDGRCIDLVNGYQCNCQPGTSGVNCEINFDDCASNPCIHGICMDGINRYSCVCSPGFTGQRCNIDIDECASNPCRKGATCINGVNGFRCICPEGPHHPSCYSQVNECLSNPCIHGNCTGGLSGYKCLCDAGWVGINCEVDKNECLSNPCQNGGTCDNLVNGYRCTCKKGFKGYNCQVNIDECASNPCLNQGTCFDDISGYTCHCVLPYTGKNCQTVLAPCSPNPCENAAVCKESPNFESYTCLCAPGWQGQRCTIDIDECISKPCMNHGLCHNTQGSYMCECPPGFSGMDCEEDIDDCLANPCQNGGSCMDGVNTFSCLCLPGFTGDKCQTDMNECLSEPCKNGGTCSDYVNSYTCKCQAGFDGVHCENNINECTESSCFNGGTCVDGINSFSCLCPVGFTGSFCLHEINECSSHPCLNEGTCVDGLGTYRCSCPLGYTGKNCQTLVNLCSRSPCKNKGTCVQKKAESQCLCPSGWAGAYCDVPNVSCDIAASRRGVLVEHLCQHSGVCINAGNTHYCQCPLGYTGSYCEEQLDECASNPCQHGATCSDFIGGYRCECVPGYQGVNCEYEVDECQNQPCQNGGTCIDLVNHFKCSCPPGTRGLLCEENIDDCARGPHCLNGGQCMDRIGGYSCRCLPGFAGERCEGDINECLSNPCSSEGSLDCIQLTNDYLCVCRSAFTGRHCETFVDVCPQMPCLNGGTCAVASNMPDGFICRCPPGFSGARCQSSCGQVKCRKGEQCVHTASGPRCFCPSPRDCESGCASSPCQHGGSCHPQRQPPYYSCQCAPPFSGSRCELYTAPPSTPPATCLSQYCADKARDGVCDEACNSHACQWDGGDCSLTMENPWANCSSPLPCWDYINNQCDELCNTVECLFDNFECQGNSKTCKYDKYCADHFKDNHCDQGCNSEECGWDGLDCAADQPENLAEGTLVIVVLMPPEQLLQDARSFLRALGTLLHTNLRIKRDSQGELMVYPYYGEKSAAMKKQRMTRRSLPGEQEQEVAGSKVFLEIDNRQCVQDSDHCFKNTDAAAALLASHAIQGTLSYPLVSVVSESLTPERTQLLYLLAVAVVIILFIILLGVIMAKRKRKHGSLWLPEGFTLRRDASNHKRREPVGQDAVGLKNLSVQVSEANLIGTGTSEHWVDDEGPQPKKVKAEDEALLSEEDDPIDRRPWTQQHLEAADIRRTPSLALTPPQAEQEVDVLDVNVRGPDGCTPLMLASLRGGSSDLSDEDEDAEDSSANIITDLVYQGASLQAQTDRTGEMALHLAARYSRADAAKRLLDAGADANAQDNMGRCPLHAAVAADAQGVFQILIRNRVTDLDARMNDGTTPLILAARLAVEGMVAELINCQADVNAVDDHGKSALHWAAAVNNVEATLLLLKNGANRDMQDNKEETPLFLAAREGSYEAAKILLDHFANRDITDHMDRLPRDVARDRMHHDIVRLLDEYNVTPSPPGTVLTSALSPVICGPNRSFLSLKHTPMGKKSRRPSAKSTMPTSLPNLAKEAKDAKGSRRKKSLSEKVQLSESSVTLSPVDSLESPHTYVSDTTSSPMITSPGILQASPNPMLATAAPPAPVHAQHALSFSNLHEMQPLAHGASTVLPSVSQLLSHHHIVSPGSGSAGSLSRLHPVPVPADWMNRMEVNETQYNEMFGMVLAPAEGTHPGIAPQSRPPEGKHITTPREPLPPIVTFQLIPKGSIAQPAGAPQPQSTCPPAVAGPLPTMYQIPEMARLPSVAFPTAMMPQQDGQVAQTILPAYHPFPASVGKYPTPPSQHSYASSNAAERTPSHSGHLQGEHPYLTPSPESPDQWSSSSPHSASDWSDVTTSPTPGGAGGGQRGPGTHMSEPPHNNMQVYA
Chain of Torsin-1A-interacting protein 2 (Homo sapiens) (Q8NFQ8 whole entry, looked up): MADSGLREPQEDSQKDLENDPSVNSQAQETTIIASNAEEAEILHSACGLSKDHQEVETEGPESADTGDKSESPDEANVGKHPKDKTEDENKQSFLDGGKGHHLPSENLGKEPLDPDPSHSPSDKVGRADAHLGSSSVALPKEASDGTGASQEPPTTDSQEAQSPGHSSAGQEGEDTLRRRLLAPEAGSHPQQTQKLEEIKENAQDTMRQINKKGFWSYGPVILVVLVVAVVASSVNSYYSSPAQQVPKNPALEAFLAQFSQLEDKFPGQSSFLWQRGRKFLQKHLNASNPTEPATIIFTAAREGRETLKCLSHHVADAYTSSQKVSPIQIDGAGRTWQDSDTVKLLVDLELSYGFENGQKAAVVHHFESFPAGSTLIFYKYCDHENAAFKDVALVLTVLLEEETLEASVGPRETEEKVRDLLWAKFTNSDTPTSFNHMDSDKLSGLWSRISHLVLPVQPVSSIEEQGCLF

SMILES	composite z-score [1]	composite z-score [2]	composite z-score [3]	composite z-score [4]	composite z-score [5]	composite z-score [6]	composite z-score [7]	z-score [8]	composite z-score [9]	composite z-score [10]	composite z-score [11]	z-score [12]	z-score [13]	z-score [14]	composite z-score [15]	z-score [16]	composite z-score [17]	composite z-score [18]	composite z-score [19]	composite z-score [20]
COCCCNC(=O)[C@@]1(Cc2ccccc2I)c2ccccc2C(=O)N(Cc2ccccc2C(F)(F)F)[C@H]1c1ccc(CO)cc1	0.088	0.395	-0.0232	-0.283	-1.01	0.988	1.05	-1.78 (inactive)	0.341	0.0826	1.4	-0.784 (inactive)	0.25 (inactive)	0.437 (inactive)	2.47	-0.627 (inactive)	-0.0654	-0.473	0.03	-0.291
CCOC(=O)C1=CCC(c2cccn2C(=O)OC(C)(C)C)N(S(=O)(=O)c2ccc(C)cc2)C1 (stereo not given)	1.3	0.42	0.0267	0.243	0.884	1.7	1.18	-2.99 (inactive)	0.67	1.07	1.48	-0.0556 (inactive)	0.69 (inactive)	0.382 (inactive)	3.36	-0.0304 (inactive)	0.194	0.205	1	-0.0004
C=C(CCCC)C(=O)CC[C@@H](OC(C)=O)c1ccc(OCCO)cc1	0.0324	1.11	-0.0909	1.01	-0.626	0.409	1.02	-0.0798 (inactive)	0.0685	-0.134	1.01	-1.58 (inactive)	-2.48 (inactive)	-0.679 (inactive)	0.742	0.44 (inactive)	-0.178	1.53	1.13	-0.216
C=CC[C@]12N=C(c3ccc(OCCCO)cc3)O[C@H]1c1ccccc1N(CCC)C2=O	1.08	1.02	0.239	0.367	0.481	1.56	1.35	0.43 (inactive)	2	-0.0961	1.55	-1.42 (inactive)	-2.04 (inactive)	-1.06 (inactive)	2.96	0.544 (inactive)	0.15	1.2	1.11	0.198
COC(=O)[C@@]1(Cc2ccc(F)cc2)[C@H]2c3cc(C(=O)N(C)C)n(Cc4ccsc4Br)c3C[C@H]2CN1C(=O)c1ccccc1	2.25	-0.3	0.915	1.01	1.83	1.88	0.529	1.94 (inactive)	2.68	3.87	-0.291	0.232 (inactive)	0.168 (inactive)	1.37 (inactive)	3.64	-1.32 (inactive)	1.38	-0.322	1.08	1.06
